Reference: PubChem BioAssay
Where “and” joins values, the source holds several entries; their conditions need not be identical. Equal values may be shown once. Calls of active or inactive are those of the source. Unless noted, how the calls were made is not given here.

Columns and labels:
[1] = kinase inhibitors against Plasmodium liver-stage infection, cell-based, known kinase inhibitor set, luminescence, hepatoma host viability (AID 624392); conditions: Plasmodium liver stage in hepatoma cells, luciferase luminescence, concentration not given here; liver cell % of control: measured here: host liver cell viability; parasite % of control: stronger effect = lower value;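 further: infected cells incubated roughly two days before readout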
[2] = modulators of glucocorticoid suppression of NF-kB, cell-based, luciferase, IL-1B stimulus, dexamethasone (AID 624486); conditions: NF-kB luciferase reporter, IL-1B + dexamethasone, luminescence; percent of negative control (+Dex): actives lie on both sides, concentration not given here; z-score: measured here: IL-1B alone, no Dex;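 on percent of negative control (+Dex): 100% = mean signal of vehicle control wells on the plate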
[3] = kinase inhibitors altering Pseudomonas killing of worms, whole organism (AID 651566);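 further: tested at 14 µM; sign flipped so higher z means a lower ratio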; conditions: C. elegans killed by P. aeruginosa, survival ratio
[4] = activators of macrophage pro-inflammatory response, cell-based, murine, luminescence (AID 652131); conditions: murine macrophage pro-inflammatory reporter, stronger effect = higher value
[5] = biological target: Cellular tumor antigen p53 (Homo sapiens) (UniProt P04637); assay: kinase inhibitors altering GFP-p53 stability in HPV16-positive cells, imaging, known kinase inhibitor set, EGFP/DsRed ratio (AID 1053116); conditions: stronger effect = higher value; EGFP object count: measured here: GFP-p53 positive objects count;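 further: cells exposed to compounds for 24 h at 37 °C before reading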
Cellular tumor antigen p53 (Homo sapiens), sequence (P04637 whole entry, looked up): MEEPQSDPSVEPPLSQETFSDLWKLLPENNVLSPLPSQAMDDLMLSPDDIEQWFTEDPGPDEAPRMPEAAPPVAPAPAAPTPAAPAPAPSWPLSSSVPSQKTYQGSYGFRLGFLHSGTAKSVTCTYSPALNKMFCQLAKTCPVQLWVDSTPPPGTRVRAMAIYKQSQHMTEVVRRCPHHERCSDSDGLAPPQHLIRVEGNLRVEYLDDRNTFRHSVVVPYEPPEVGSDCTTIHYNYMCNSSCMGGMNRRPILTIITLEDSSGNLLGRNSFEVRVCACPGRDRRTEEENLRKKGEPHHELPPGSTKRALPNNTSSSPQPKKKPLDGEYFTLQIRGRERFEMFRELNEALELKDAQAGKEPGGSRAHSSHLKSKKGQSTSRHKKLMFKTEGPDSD

[6] = IRF3 reporter activation in THP-1 macrophages, cell-based, PMA-stimulated THP-1, luminescence (AID 1053176); conditions: PMA-differentiated THP-1, IRF3 reporter luminescence; stronger effect = higher value
[7] = survival rescue of mitochondrial mutant cells in low glucose, primary screen, MELAS cybrids, Rieske KO mouse fibroblasts, CellTiter-Glo (AID 1508586;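 active means mean z-score across replicates of 1.96 or higher in either the MELAS or the Rieske mutant cell line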;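 further: z relative to plate mean and SD of compound and empty wells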)
[8] = MELAS cybrid survival, CellTiter-Glo 48 h, stronger effect = higher value
[9] = Rieske KO mouse fibroblast survival, CellTiter-Glo 72 h

Structure (SMILES) | liver cell % of control [1] | parasite % of control [1] | percent of negative control (+Dex) [2] | z-score [2] | z-score [3] | z-score [4] | EGFP object count [5] | EGFP/DsRed ratio [5] | fraction signal [6] | z-score [7, 8] | z-score [7, 9]
Cc1cc(O)cc(C)c1/C=C/c1cncc(C(N)=O)c1 | 105% | 146% (inactive) | 106% (inactive) | 0.29 | -0.395 (inactive) | 0.198 (inactive) | 4 | 0.013 (inactive) | -0.001 (inactive) | -0.353 (inactive) | -0.218
COc1cccc(-n2ncc3c(N/N=C/c4ccc(C(=O)NCCN(C)C)cc4)ncnc32)c1 | 77.1% | 68.4% (inactive) | 104% (inactive) | 0.67 | -0.295 (inactive) | 0.961 (inactive) | 7 | 0.117 (inactive) | -0.0045 (inactive) | -0.557 (inactive) | 0.745
NCc1ccc(-c2nc(-c3ccc(Cl)c(O)c3)c(-c3ccncc3)[nH]2)cc1 | 94.8% | 77.4% (inactive) | 91.5% (inactive) | -0.18 | 1.2 (inactive) | -0.414 (inactive) | 2 | 0.0758 (inactive) | 0.0015 (inactive) | 0.156 (inactive) | -0.269
NS(=O)(=O)c1ccc(N=Cc2c(O)[nH]c3ccc4ncsc4c23)cc1 | 60.5% and 61.1% | 165% (inactive) and 378% (inactive) | 112% (inactive) and 98.5% (inactive) | 0.655 and 0.01 | 0.515 (inactive) and 0.145 (inactive) | -1.62 (inactive) and -1.7 (inactive) | 2.5 and 4 | 0.0629 (inactive) and 0.096 (inactive) | -0.009 (inactive) and 0.0005 (inactive) | -0.336 (inactive) and 1.1 (inactive) | 0.0286 and -0.139
Oc1cccc(-c2nc(-c3ccccc3)[nH]c2-c2ccncc2)c1 | 111% | 13.2% (active) | 124% (inactive) | 1.75 | 0.81 (inactive) | 1.63 (inactive) | 2.5 | 0.0183 (inactive) | 0.0025 (inactive) | -0.947 (inactive) | -0.653
CNC(=O)c1cccc(C#Cc2cncnc2Nc2ccc(OCc3cccc(F)c3)c(Cl)c2)c1 | 105% | 143% (inactive) | 78% (inactive) | -0.47 | 0.59 (inactive) | -0.769 (inactive) | 1 | 0.0111 (inactive) | 0.003 (inactive) | -1.16 (inactive) | -0.232
CNC(=O)c1cncc(/C=C/c2c(C)cccc2C)c1 | 106% | 86.6% (inactive) | 91.5% (inactive) | 0.11 | 0.025 (inactive) | -0.466 (inactive) | 4 | 0.149 (inactive) | 0.0135 (inactive) | 1.23 (inactive) | 0.0124
COc1ccc(-c2ccc3c(NC(=O)C4CC4)n[nH]c3n2)cc1 | 119% | 77.2% (inactive) | 130% (inactive) | 2.11 | 0.15 (inactive) | 2.53 (inactive) | 6 | 0.0694 (inactive) | 0.0035 (inactive) | 1.36 (inactive) | 0.0157
COc1cc(Nc2ncc3c(C)nc(-c4cccc(Oc5ccccc5)c4)n3n2)cc(OC)c1OC | 92.5% | 147% (inactive) | 77% (inactive) | -1.34 | 0.075 (inactive) | -0.606 (inactive) | 8.5 | 0.0854 (inactive) | 0 (inactive) | 0.38 (inactive) | 0.0156
CCS(=O)(=O)c1ccc(OC)c(Nc2ncc(-c3ccccc3Cl)o2)c1 | 160% | 36.8% (inactive) | 74.5% (inactive) | -0.91 | -0.335 (inactive) | -0.503 (inactive) | 4.5 | 0.0626 (inactive) | 0.0065 (inactive) | 1.39 (inactive) | -0.145
CN(c1ccc(NC(=O)Nc2c(Cl)cccc2Cl)cc1)c1ccnc(Nc2cccc(CS(C)(=O)=O)c2)n1 | 108% | 130% (inactive) | 134% (inactive) | 3.88 | 0.545 (inactive) | 5.36 (inactive) | 4 | 0.171 (inactive) | 0.005 (inactive) | -0.649 (inactive) | -0.476
NCc1ccc(-n2c(-c3nonc3N)nc3cnccc32)cc1 | 104% | 162% (inactive) | 58% (inactive) | -3.59 | -0.655 (inactive) | -1.05 (inactive) | 1 | 0.0079 (inactive) | 0.003 (inactive) | -0.95 (inactive) | -0.216
O=C(O[C@H]1CN[C@H](C#Cc2cc3ncnc(Nc4ccc5c(ccn5Cc5cc(F)ccc5F)c4)c3s2)C1)N1CCOCC1 | 93.4% | 75.1% (inactive) | 62% (inactive) | -2.06 | 0.505 (inactive) | 2.01 (inactive) | 3 | 0.0606 (inactive) | -0.0085 (inactive) | -0.816 (inactive) | -0.0743
COC(=O)c1ccc2c(c1)/C(=C\c1cc(Br)c(O)c(Br)c1)C(=O)N2 | 150% | 12.2% (active) | 110% (inactive) | 0.355 | -0.645 (inactive) | -0.838 (inactive) | 1 | 0.00779 (inactive) | -0.012 (inactive) | -0.186 (inactive) | -0.227
CCOc1nccc2c1nc(-c1nonc1N)n2CC | 107% | 176% (inactive) | 86% (inactive) | -0.885 | 0.225 (inactive) | 0.153 (inactive) | 4.5 | 0.429 (inactive) | 0 (inactive) | -0.642 (inactive) | -0.113
COc1cc2ncn(-c3cc(O[C@H](C)c4ccccc4Cl)c(C(N)=O)s3)c2cc1OC | 137% | 13.5% (active) | 53.5% (inactive) | -3.26 | -0.155 (inactive) | -1.16 (inactive) | 5.5 | 0.108 (inactive) | -0.004 (inactive) | -1.03 | 5.68
CCCN(CCS(C)(=O)=O)Cc1ccc(-c2ccc3ncnc(Nc4ccc(OCc5cccc(F)c5)c(Cl)c4)c3c2)o1 | 100% | 108% (inactive) | 74.5% (inactive) | -1.22 | 1.21 (inactive) | 1.79 (inactive) | 4.5 | 0.083 (inactive) | -0.0115 (inactive) | -0.517 (inactive) | -0.151
N#Cc1cccc(Nc2ncc(-c3ccccc3)o2)c1 | 108% | 125% (inactive) | 241% (active) | 19.8 | -0.175 (inactive) | 4.37 (inactive) | 6 | 0.11 (inactive) | -0.004 (inactive) | 1.35 (inactive) | 0.0963
CC(C)COC(=O)c1ccc2[nH]c(O)c(C=Nc3ccc(S(N)(=O)=O)cc3)c2c1 | 61% | 105% (inactive) | 108% (inactive) | 0.975 | 0.47 (inactive) | -1.9 (inactive) | 3.5 | 0.0968 (inactive) | -0.013 (inactive) | -0.896 (inactive) | 0.112
Cc1ccc2c(-c3ccnc(Nc4cccc(C(F)(F)F)c4)n3)c(-c3ccccc3)nn2n1 | 84.8% | 47.5% (inactive) | 89.5% (inactive) | -3.32 | -0.495 (inactive) | -1.57 (inactive) | 2.5 | 0.0663 (inactive) | -0.0065 (inactive) | 0.907 (inactive) | -0.257
c1ccc(COc2ccc(Nc3ncnc4ccc(-c5ccco5)cc34)cc2)cc1 | 99% | 71.7% (inactive) | 106% (inactive) | 1.01 | 0.34 (inactive) | -1.14 (inactive) | 3 | 0.073 (inactive) | 0.006 (inactive) | -0.351 (inactive) | -0.356
Cc1nnc(-c2ccc(C)c(-c3ccc(C(=O)Nc4cccc(C#N)c4)cc3)c2)o1 | 117% | 154% (inactive) | 100% (inactive) | 0.575 | -0.18 (inactive) | -0.619 (inactive) | 1.5 | 0.0236 (inactive) | -0.004 (inactive) | -0.755 (inactive) | -0.283
COc1ccc2cc(-c3c(-c4ccncc4)nc(-c4ccc(S(C)=O)cc4)n3C)ccc2c1 (stereo not drawn) | 117% | 121% (inactive) | 93.5% (inactive) | 0.505 | -0.78 (inactive) | 0.151 (inactive) | 5 | 0.161 (inactive) | -0.0035 (inactive) | -0.944 (inactive) | -0.225
c1ccc(Oc2ccc(Nc3ncc(-c4ccccc4)o3)cc2)cc1 | 103% | 102% (inactive) | 110% (inactive) | 1.91 | 0.1 (inactive) | 3.61 (inactive) | 4.5 | 0.122 (inactive) | 0.0065 (inactive) | -0.198 (inactive) | -0.417
COc1ccc2ncn(-c3cc(O[C@H](C)c4ccccc4C(F)(F)F)c(C(N)=O)s3)c2c1 | 75.6% | 88.3% (inactive) | 75% (inactive) | -2.76 | 0.355 (inactive) | -1.54 (inactive) | 7.5 | 0.176 (inactive) | 0.0035 (inactive) | -0.00963 (inactive) | 0.29
FC(F)(F)c1cccc(-c2nn3ncccc3c2-c2ccnc(Nc3ccc4c(c3)OCCO4)n2)c1 | 147% | 22.4% (inactive) | 90.5% (inactive) | 0.13 | -0.325 (inactive) | -0.458 (inactive) | 5.5 | 0.171 (inactive) | 0.007 (inactive) | -0.0141 (inactive) | -0.445
C[C@@H](Oc1cc(-n2cnc3ccc(OCC4CCN(C)CC4)cc32)sc1C(N)=O)c1ccccc1Cl | 73.4% | 117% (inactive) | 104% (inactive) | -0.185 | -0.885 (inactive) | -2.53 (inactive) | 7 | 0.174 (inactive) | -0.009 (inactive) | -0.19 (inactive) | 0.83
COc1cc(/C=N/Nc2ncnc3c2cnn3Cc2ccccc2)ccc1O | 94.9% | 99.3% (inactive) | 85% (inactive) | -0.18 | -0.52 (inactive) | 1.23 (inactive) | 100 | 1.43 (active) | 0.0995 (inactive) | 1.43 (inactive) | 0.207
